Source: PubChem BioAssay (NCATS)
“And” between values parts separate entries of the source, which are not always exact repeats. Equal entries are not always repeated. Inconclusive results are not listed. Entries that show only a call come without a potency. The source made the active and inactive calls. Unless noted, calls follow the shape of the full dose curve.

How the values were obtained:
[1] = target: Thyroid hormone receptor beta (Homo sapiens) (UniProt P10828); test: qHTS assay for small molecule agonists of thyroid hormone receptor beta signaling (AID 588545); also: potency is read from the fitted curve at half-maximal effect
Thyroid hormone receptor beta (Homo sapiens), sequence (P10828 whole entry, looked up): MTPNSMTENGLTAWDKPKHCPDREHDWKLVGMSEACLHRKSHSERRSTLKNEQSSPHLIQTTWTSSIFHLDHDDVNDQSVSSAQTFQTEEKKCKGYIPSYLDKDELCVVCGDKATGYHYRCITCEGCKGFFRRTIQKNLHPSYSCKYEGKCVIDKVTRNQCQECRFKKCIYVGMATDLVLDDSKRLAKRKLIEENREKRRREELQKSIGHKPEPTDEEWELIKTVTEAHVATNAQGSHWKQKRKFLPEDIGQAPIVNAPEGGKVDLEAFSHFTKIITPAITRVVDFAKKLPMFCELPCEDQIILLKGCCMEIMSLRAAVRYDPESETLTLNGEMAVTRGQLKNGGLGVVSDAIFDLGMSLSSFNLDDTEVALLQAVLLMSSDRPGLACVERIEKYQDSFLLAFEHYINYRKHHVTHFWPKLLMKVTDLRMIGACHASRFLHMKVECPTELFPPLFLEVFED
In short: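 HEK 293 TR-UAS-bla; agonist mode; 18 hrs, 37 C; CCF4, ex 405/em 460 and 530 nm; norm. T3 10 nM = 100%, DMSO = 0%; Hill fit → EC50, efficacy.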

[2] = target: Peroxisome proliferator-activated receptor gamma (Homo sapiens) (UniProt P37231); test: qHTS assay for small molecule antagonists of peroxisome proliferator-activated receptor gamma signaling (AID 588537; active = well fitted inhibition curve with a large enough effect in the signal ratio, with a control signal flat, not every such curve was filed as active; the % refers to the signal ratio;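 also: reporter cells co-stimulated with 50 nM rosiglitazone agonist during compound treatment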)
Peroxisome proliferator-activated receptor gamma (Homo sapiens), sequence (P37231 whole entry, looked up): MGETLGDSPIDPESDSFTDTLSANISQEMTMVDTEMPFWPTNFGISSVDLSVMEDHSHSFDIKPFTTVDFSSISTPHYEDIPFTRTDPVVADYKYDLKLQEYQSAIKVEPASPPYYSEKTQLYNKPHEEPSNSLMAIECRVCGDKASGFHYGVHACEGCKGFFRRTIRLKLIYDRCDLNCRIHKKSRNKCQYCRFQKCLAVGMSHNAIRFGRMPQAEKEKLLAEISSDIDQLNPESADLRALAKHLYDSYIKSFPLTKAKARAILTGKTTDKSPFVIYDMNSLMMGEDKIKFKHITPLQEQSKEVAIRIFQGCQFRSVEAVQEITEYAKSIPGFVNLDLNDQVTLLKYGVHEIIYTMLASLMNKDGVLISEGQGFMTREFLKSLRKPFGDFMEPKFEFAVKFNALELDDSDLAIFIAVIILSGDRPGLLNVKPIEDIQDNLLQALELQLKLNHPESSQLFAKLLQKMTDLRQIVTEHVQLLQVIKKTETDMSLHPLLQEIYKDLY
In short: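 Inhibitors of agonist-stimulated UAS-bla reporter activity were sought in HEK293 cells; rosiglitazone (50 nM) defined full signal and DMSO baseline. Curves fitted to Hill model gave IC50 and efficacy.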

[3] = qHTS assay for small molecule antagonists of peroxisome proliferator-activated receptor delta signaling (AID 588535; active = well fitted inhibition curve with a large enough effect in the signal ratio, with a control signal flat, not every such curve was filed as active; the % refers to the signal ratio;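 as to max response: cells co-treated with a PPAR-delta agonist as stimulator during compound exposure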); conditions: HEK293T PPARd-UAS-bla, beta-lactamase FRET ratio, 18 h; 460 nm channel
In short: (§1)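 Cell-based beta-lactamase assay in antagonist mode: 4000 HEK293T PPAR-delta-UAS-bla cells per well, 5 hr preincubation then 18 hr compound incubation at 37 C. IC50 obtained by Hill equation fitting.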

[4] = target: Peroxisome proliferator-activated receptor delta (Homo sapiens) (UniProt Q03181); test: as above
Peroxisome proliferator-activated receptor delta (Homo sapiens), sequence (Q03181 whole entry, looked up): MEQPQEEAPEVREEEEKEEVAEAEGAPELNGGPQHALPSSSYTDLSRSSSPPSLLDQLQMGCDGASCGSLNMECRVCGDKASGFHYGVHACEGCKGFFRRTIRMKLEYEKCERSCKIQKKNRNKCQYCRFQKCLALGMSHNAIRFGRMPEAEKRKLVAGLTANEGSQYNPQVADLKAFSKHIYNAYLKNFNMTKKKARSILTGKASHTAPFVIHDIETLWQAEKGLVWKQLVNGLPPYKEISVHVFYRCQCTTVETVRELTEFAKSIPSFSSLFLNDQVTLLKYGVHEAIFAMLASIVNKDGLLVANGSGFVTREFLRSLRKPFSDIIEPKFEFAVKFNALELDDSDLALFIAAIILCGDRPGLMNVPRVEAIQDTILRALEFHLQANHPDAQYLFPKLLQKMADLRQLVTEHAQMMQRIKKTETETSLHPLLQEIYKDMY
In short: as §1

[5] = target: Peroxisome proliferator-activated receptor gamma (Homo sapiens) (UniProt P37231); test: qHTS assay for small molecule agonists of peroxisome proliferator-activated receptor gamma signaling (AID 588536; active = well fitted curve in the direction sought with a large enough effect in the signal ratio, with a control signal flat, not every such curve was filed as active; the % refers to the signal ratio)
In short: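 Ratiometric blue/green fluorescence (405 nm excitation; 460 and 530 nm emission) from CCF4-loaded HEK293 reporter cells serves as signal. Exposure to test compounds lasts 16 h at 37 C in medium containing 1% charcoal/dextran-treated serum.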

[6] = target: Vitamin D3 receptor (Homo sapiens) (UniProt P11473); test: qHTS assay for small molecule antagonists of vitamin D receptor signaling (AID 588541);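 also: receptor activated by calcitriol during compound treatment; series mostly up to about 77 µM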
Vitamin D3 receptor (Homo sapiens), sequence (P11473 whole entry, looked up): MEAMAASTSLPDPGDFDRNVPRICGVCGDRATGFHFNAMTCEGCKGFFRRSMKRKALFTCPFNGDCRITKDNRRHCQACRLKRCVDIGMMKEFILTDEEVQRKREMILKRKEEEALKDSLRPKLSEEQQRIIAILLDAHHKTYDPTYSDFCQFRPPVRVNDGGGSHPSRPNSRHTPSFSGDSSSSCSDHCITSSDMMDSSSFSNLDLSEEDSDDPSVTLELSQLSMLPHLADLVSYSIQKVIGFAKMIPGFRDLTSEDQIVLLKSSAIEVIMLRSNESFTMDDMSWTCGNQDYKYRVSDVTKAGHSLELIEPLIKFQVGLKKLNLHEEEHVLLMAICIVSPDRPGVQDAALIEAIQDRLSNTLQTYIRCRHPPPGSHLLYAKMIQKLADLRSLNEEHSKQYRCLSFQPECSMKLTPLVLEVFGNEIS
In short: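 Antagonist-mode beta-lactamase reporter assay: HEK293T VDR-UAS-bla cells were exposed to titrated compound alongside 1-alpha,25-dihydroxyvitamin D3 at 3 nM final for 16 h. Values were normalized to the 50 nM agonist control and DMSO basal, with IC50 and efficacy from Hill equation fits.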

[7] = target: Vitamin D3 receptor (Homo sapiens) (UniProt P11473); test: qHTS assay for small molecule agonists of vitamin D receptor signaling (AID 588543)
In short: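 Reporter cells (HEK293T, VDR-UAS-bla) were seeded in medium with 2% charcoal-stripped serum and incubated 5 h, then compounds in concentration series were added for 16 h at 37 °C. Stimulation was scaled between DMSO basal and 50 nM 1α,25-dihydroxyvitamin D3.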

[8] = qHTS assay for small molecule agonists of retinoid X receptor alpha signaling (AID 588544); conditions: HEK293T RXRa-UAS-bla, beta-lactamase reporter, 18 h; 530 nm emission
[9] = target: Retinoic acid receptor RXR-alpha (Homo sapiens) (UniProt P19793); test: as above
Retinoic acid receptor RXR-alpha (Homo sapiens), sequence (P19793 whole entry, looked up): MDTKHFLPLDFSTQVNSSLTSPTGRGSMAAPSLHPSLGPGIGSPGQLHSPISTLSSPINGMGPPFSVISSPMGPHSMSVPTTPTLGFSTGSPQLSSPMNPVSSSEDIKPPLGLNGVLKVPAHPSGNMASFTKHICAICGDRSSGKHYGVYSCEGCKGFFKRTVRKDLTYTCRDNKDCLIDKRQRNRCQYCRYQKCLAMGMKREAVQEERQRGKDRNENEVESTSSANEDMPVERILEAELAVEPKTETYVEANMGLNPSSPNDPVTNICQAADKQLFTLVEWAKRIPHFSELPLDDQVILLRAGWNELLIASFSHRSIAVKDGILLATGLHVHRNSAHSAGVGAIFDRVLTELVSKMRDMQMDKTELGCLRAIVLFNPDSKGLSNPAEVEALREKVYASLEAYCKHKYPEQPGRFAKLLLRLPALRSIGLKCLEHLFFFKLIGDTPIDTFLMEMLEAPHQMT

[10] = qHTS assay for small molecule antagonists of retinoid X receptor alpha signaling (AID 588546); conditions: HEK293T RXRa-UAS-bla, beta-lactamase ratio, antagonist mode; measured here: W530 green channel, cytotoxicity proxy;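 also: cells stimulated with 9-cis-retinoic acid as agonist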
In short: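 Beta-lactamase reporter inhibition, read as CCF4 fluorescence ratio (ex 405, em 460/530 nm) after 2 h at RT. HEK293T UAS-bla cells, 2500/well, were stimulated with 9-cis-RA at 500 or 100 nM final alongside test compound for 18 h at 37 C.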

| Compound | Potency [1] | outcome [2] | max response [3] | outcome [4] | outcome [5] | outcome [6] | outcome [7] | max response [8] | outcome [9] | max response [10] |
| --- | --- | --- | --- | --- | --- | --- | --- | --- | --- | --- |
| COC(=O)[C@H]1[C@H]2C[C@@H]3c4[nH]c5cc(OC)ccc5c4CCN3C[C@H]2C[C@@H](OC(=O)c2cc(OC)c(OC)c(OC)c2)[C@@H]1OC | inactive |  |  |  |  |  |  |  |  |  |
| Nc1nc(N)c2nc(-c3ccccc3)c(N)nc2n1 | 22.4 µM (active) | inactive |  |  |  |  |  |  |  |  |
| C[C@]12CCC(=O)C=C1CC[C@@H]1[C@@H]2C(=O)C[C@@]2(C)[C@H]1CC[C@]2(O)C(=O)CO | inactive | inactive | 10.6% | inactive | inactive | inactive | inactive | 17.3% | inactive | 12.6% |
| Nc1ncn([C@@H]2O[C@H](CO)[C@@H](O)[C@H]2O)c(=O)n1 | inactive |  |  |  |  |  | inactive | -23.8% | inactive | -15% |
| Cc1ccc(S(=O)(=O)NC(=O)NN2CCCCCC2)cc1 | inactive | inactive | 47.3% | inactive | inactive | inactive | inactive | -3.25% | inactive | -4.69% |
| NC(=Nc1ccccc1)Nc1ccccc1 | inactive | inactive | 0.0144% and 57.9% | inactive | inactive |  |  | 3.91% | inactive | -5.44% and -1.29% |
| O=C(O)CCCCCCCC(=O)O | inactive | inactive |  |  | inactive | inactive | inactive | -21.3% | inactive | -5.98% |
| CC(=O)[C@@]1(O)CC[C@H]2[C@@H]3CCC4=CC(=O)CC[C@]4(C)[C@H]3CC[C@@]21C |  |  |  |  |  |  | inactive | 13.3% | inactive | 9.81% |
| CN=C(NC#N)NCCSCc1nc[nH]c1C | inactive | inactive | -4.23% | inactive | inactive | inactive | inactive | 10.9% | inactive | 1.01% |
| NC(=O)N1c2ccccc2C=Cc2ccccc21 | inactive | inactive | 34.8% | inactive | inactive |  |  | -3.76% and -20.7% | inactive | -1.27% and -13.7% |
| O=c1[nH]c(=O)n([C@H]2C[C@H](O)[C@@H](CO)O2)cc1Br | inactive |  | -1.7% | inactive | inactive | inactive | inactive | 16.6% | inactive | 11.1% |
| C[C@]12C=CC(=O)C=C1CC[C@H]1[C@@H]3C[C@@H](O)[C@](O)(C(=O)CO)[C@@]3(C)C[C@H](O)[C@@]12F | inactive | inactive | 10.9% | inactive | inactive | inactive | inactive | -12% | inactive | -1.48% |
| COc1ccc(CN(CCN(C)C)c2ccccn2)cc1 | inactive |  | 15.1% | inactive | inactive |  |  | 16.3% | inactive | 1.42% |
| CCCCNC(=O)NS(=O)(=O)c1ccc(C)cc1 | inactive | inactive | -29.2% and 9.07% | inactive | inactive | inactive | inactive | -17.3% | inactive | -0.0633% |
| CC(C)(Oc1ccc(CCNC(=O)c2ccc(Cl)cc2)cc1)C(=O)O | inactive | inactive |  |  |  | inactive | inactive | 19.7% | inactive | 1.78% |
| CCCCOCCOCCOCc1cc2c(cc1CCC)OCO2 | inactive | inactive | 7.63% | inactive | inactive |  |  | 14.8% and -2.85% | inactive | -2.81% and -3.67% |
| CC(=O)Nc1nnc(S(N)(=O)=O)s1 |  | inactive |  |  | inactive |  |  | -3.24% | inactive | -6.44% |
| COc1cc(Cc2cnc(N)nc2N)cc(OC)c1OC | inactive | inactive | 38% | inactive | inactive | inactive | inactive | 1.73% | inactive | -17.2% |
